For 40 molecules, inhibition results are on record in ChEMBL document CHEMBL3433997, “St. Jude Leishmania screening dataset” (2016).

Sequence of Solute carrier family 2, facilitated glucose transporter member 1 (Homo sapiens) (P11166 whole entry): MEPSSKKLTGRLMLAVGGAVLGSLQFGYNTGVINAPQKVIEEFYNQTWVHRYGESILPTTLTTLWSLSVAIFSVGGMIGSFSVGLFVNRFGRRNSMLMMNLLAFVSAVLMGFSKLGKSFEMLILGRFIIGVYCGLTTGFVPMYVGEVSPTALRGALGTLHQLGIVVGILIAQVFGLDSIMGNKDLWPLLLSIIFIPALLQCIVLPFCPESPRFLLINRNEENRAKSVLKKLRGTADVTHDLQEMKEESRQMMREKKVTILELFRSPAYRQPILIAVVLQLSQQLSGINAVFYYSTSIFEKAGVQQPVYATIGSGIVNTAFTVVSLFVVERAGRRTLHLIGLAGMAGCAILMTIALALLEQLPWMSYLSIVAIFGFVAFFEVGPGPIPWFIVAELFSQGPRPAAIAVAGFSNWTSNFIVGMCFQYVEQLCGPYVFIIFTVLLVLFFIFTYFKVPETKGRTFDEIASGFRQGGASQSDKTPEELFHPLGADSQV

One assay addresses Solute carrier family 2, facilitated glucose transporter member 1 (Homo sapiens) (UniProt P11166). The assay can be described thus: ST_JUDE_LEISH: Cytotoxicity at 2uM final concentration against transgenic Leishmania Mexicana promastigotes LmGLUT1 that are glucose transport deficient and complemented with the human glucose transporter GLUT1. Activity is measured by DNA content using SYBR green in vitro. Format: functional.
On to `O=C(NCCCN1CCCC1=O)NCc1ccccc1`, for which the inhibition (as a rule, the drop in the measured response relative to a control, in per cent) worked out at 0.3%.

`Cn1nc(-c2cccc(CN[C@@H]3CCc4ccc(O)cc43)c2)c2cnc(NC3CCCC3)nc21`: the inhibition was 4.2%.

`COc1ccc(NC(=O)N2CCc3ccc(OCCN(C(C)C)C(C)C)cc32)cc1C(F)(F)F`: the inhibition was 7.93%.

As for `Cc1ccc(NC(=O)NC2CCN(CCCCCNC(=O)C3CC3c3ccc(Cl)c(Cl)c3)CC2)cc1` (stereo not given), the inhibition was -4.5%.

As to `NC(=O)C1CCN(Cc2ccc(-c3ccc(-c4nc5cc(C(F)(F)F)ccc5[nH]4)s3)cc2)CC1`, the inhibition stood at 4.68%.

On to `Nn1c(=O)oc2ccc(Cl)cc2c1=O`, for which the inhibition was 4.15%.

As to `CC(C)C1C(O)=C(c2ccc3ccccc3c2)C(=O)N1Cc1ccsc1` (stereo not given), the inhibition turned out to be 4.27%.

For `COc1ccc(-c2csc3ncnc(Cl)c23)cc1OC`, the inhibition was found to be 3.91%.

Regarding `O=C(Nc1cccc(CN2CCCN(Cc3cccc(Cl)c3)CC2)c1)c1ccc(Cl)c(Cl)c1`, the inhibition worked out at 1.69%.

For `COc1cc(Cc2cnc(N)nc2N)cc(OC(C)C)c1OC`, the inhibition was -0.55%.

For the molecule `CC(CN1CCN(C)CC1)C(=O)Nc1cccc(-c2ccc(-c3nc4cc(F)ccc4[nH]3)cc2)c1` (stereo not given), the inhibition is 4.67%.

Take `CCOC(=O)CCCc1cc(NC2CCN(C)CC2)nc(Nc2ccc(OC)cc2)n1`: the inhibition is -0.13%.

`Cc1cccc2nc(-c3ccc(-c4ccc(NC(=O)NC5CC5c5ccccc5)cc4)cc3)[nH]c12` (stereo not given): the inhibition was determined as 0.9%.

As for `CC(NC(=O)NC1CCC(CCN2CCCc3ccccc32)CC1)c1cccc2ccccc12` (stereo not given), the inhibition amounted to 0.93%.

Consider `CC1CCC2(CC1)N=C(N)N=C(N)N2OCc1cc2ccccc2c2ccccc12` (stereo not given), for which the inhibition turned out to be 3.83%.

`N=C(N)NN=CC(=O)Nc1cccc(C(F)(F)F)c1`: the inhibition was 0.23%.

On to `COc1cc(Cc2cnc(N)nc2N)ccc1OCc1ccc(NC(C)=O)cc1`, for which the inhibition worked out at 1.71%.

As for `Cc1ccc(C(NC(=O)Cc2ccccc2)c2ccc3cccnc3c2O)cc1` (stereo not given), the inhibition was found to be 8.52%.

`Cc1cc(CNCCCCCNCc2ccc(Cl)cc2)ccc1O`: the inhibition was found to be 1.35%.

Consider `Cn1cncc1-c1ccc2ncnc(Nc3ccc4c(cnn4Cc4ccccc4)c3)c2c1`, for which the inhibition came to 1.39%.

Consider `CNS(=O)(=O)Cc1ccc(Nc2nccc(Nc3cccc4c3cnn4C(=O)Nc3ccccc3)n2)cc1`, for which the inhibition amounted to 4.38%.

Take `N#Cc1ccc(-c2cnc3ccc(NCCc4cccnc4)nn23)cc1`: the inhibition was -0.81%.

In the case of `Cc1c(S(=O)(=O)Nc2cccc(CCN3CCCCC3CCN3CCCC3)c2)sc2ccc(Cl)cc12` (stereo not given), the inhibition was -1.39%.

For `CN(C)CCC1CCCc2ccc(NC(=O)Nc3cccc(Cl)c3Cl)cc21` (stereo not given), the inhibition worked out at 1.81%.

Turning to `O=C(Cc1ccc[n+]([O-])c1)Nc1cccc(-c2cccc(-c3nc4cc(C(F)(F)F)ccc4[nH]3)c2)c1`, the inhibition was found to be 2.28%.

For the molecule `CCNc1cc(C(=O)N[C@@H](Cc2ccccc2)[C@H](O)CNCCC(C)c2ccccc2)cc(N2CCCC2=O)c1` (stereo not given in full), the inhibition worked out at 4.77%.

For `CC1(C)N=C(N)N=C(Nc2ccc(F)c(F)c2)N1`, the inhibition is 0.74%.

As to `Cc1cc(N)nc2ccc(-c3cccc(CN)c3)cc12`, the inhibition is 0.78%.

Turning to `CC(=O)NC(c1cccs1)c1cc(Cl)c2cccnc2c1O` (stereo not given), the inhibition is 7.76%.

For `CC(=O)Nc1cccc(C(=O)Nc2cccc(-c3ccc(-c4nc5cc(F)ccc5[nH]4)cc3)c2)c1`, the inhibition was found to be 2.1%.

Regarding `Cc1ccc2c(=NN=CC=Cc3ccccc3)cc(C)[nH]c2c1`, the inhibition worked out at 1.49%.

Consider `Cc1noc(C)c1-c1cccc(CNCc2ccc(-c3ccc(-c4nc5cc(C(F)(F)F)ccc5[nH]4)s3)cc2)c1`, for which the inhibition turned out to be 3.88%.

Take `N#Cc1ccc2c(c1)CCN(CCC1CCC(NC(=O)/C=C/c3ccc4[nH]ccc4c3)CC1)CC2` (stereo not given): the inhibition was 1.65%.

Consider `Cc1ccc(-c2cnc3[nH]cc(-c4ccc(C(=O)O)c(C)c4)c3c2)cc1C`, for which the inhibition was found to be 1.15%.

For the molecule `N=C(NCCc1ccccc1Cl)c1ccc2ccccc2c1`, the inhibition was -1.42%.

Consider `Nc1ncc(-c2cccc(CCN3CCOCC3)c2)cc1-c1nc2cc(Br)ccc2[nH]1`, for which the inhibition worked out at 14%.

Turning to `CC(C)(C)C(=O)Nc1c(-c2cc(=O)oc3cc4c(cc23)CCC4)oc2ccccc12`, the inhibition was 4.02%.

With `COc1ccc(OC)c2c1CCN(C)C2Cc1cccc2ccccc12` (stereo not given), the inhibition was determined as 3.52%.

Turning to `Cc1ccc(C2CC(=O)CC(c3ccccn3)C2[N+](=O)[O-])cc1` (stereo not given), the inhibition was -0.44%.

Turning to `CC1(C)N=C(N)N=C(N)N1OCc1cccc(C#N)c1`, the inhibition is 2.81%.

The target in the next assay is Hexose transporter 1 (Plasmodium falciparum) (UniProt O97467). Nature of the assay: ST_JUDE_LEISH: Cytotoxicity at 2uM final concentration against transgenic Leishmania Mexicana promastigotes LmPfHT that are glucose transport deficient and complemented with the Plasmodium falciparum hexose transporter. Activity is measured by DNA content using SYBR green in vitro. Format: functional.
Regarding `O=C(NCCCN1CCCC1=O)NCc1ccccc1`, the inhibition is -0.23%.

As for `Cn1nc(-c2cccc(CN[C@@H]3CCc4ccc(O)cc43)c2)c2cnc(NC3CCCC3)nc21`, the inhibition worked out at 3.87%.

With `COc1ccc(NC(=O)N2CCc3ccc(OCCN(C(C)C)C(C)C)cc32)cc1C(F)(F)F`, the inhibition turned out to be 7.33%.

For `Cc1ccc(NC(=O)NC2CCN(CCCCCNC(=O)C3CC3c3ccc(Cl)c(Cl)c3)CC2)cc1` (stereo not given), the inhibition was -2.29%.

`NC(=O)C1CCN(Cc2ccc(-c3ccc(-c4nc5cc(C(F)(F)F)ccc5[nH]4)s3)cc2)CC1`: the inhibition is 3.12%.

Take `Nn1c(=O)oc2ccc(Cl)cc2c1=O`: the inhibition amounted to 10.4%.

Consider `CC(C)C1C(O)=C(c2ccc3ccccc3c2)C(=O)N1Cc1ccsc1` (stereo not given), for which the inhibition is 5.59%.

Take `COc1ccc(-c2csc3ncnc(Cl)c23)cc1OC`: the inhibition amounted to 3.53%.

Turning to `O=C(Nc1cccc(CN2CCCN(Cc3cccc(Cl)c3)CC2)c1)c1ccc(Cl)c(Cl)c1`, the inhibition is 1.9%.

Regarding `COc1cc(Cc2cnc(N)nc2N)cc(OC(C)C)c1OC`, the inhibition was 0.72%.

For `CC(CN1CCN(C)CC1)C(=O)Nc1cccc(-c2ccc(-c3nc4cc(F)ccc4[nH]3)cc2)c1` (stereo not given), the inhibition was determined as 3.13%.

In the case of `CCOC(=O)CCCc1cc(NC2CCN(C)CC2)nc(Nc2ccc(OC)cc2)n1`, the inhibition was 0.24%.

On to `Cc1cccc2nc(-c3ccc(-c4ccc(NC(=O)NC5CC5c5ccccc5)cc4)cc3)[nH]c12` (stereo not given), for which the inhibition was -1.52%.

On to `CC(NC(=O)NC1CCC(CCN2CCCc3ccccc32)CC1)c1cccc2ccccc12` (stereo not given), for which the inhibition turned out to be 1.8%.

In the case of `CC1CCC2(CC1)N=C(N)N=C(N)N2OCc1cc2ccccc2c2ccccc12` (stereo not given), the inhibition was 2.5%.

On to `N=C(N)NN=CC(=O)Nc1cccc(C(F)(F)F)c1`, for which the inhibition was determined as 0.15%.

As to `COc1cc(Cc2cnc(N)nc2N)ccc1OCc1ccc(NC(C)=O)cc1`, the inhibition is 4.96%.

With `Cc1ccc(C(NC(=O)Cc2ccccc2)c2ccc3cccnc3c2O)cc1` (stereo not given), the inhibition worked out at 22.8%.

With `Cc1cc(CNCCCCCNCc2ccc(Cl)cc2)ccc1O`, the inhibition turned out to be 1.91%.

In the case of `Cn1cncc1-c1ccc2ncnc(Nc3ccc4c(cnn4Cc4ccccc4)c3)c2c1`, the inhibition worked out at 2.21%.

On to `CNS(=O)(=O)Cc1ccc(Nc2nccc(Nc3cccc4c3cnn4C(=O)Nc3ccccc3)n2)cc1`, for which the inhibition came out at 3.98%.

In the case of `N#Cc1ccc(-c2cnc3ccc(NCCc4cccnc4)nn23)cc1`, the inhibition is -0.84%.

In the case of `Cc1c(S(=O)(=O)Nc2cccc(CCN3CCCCC3CCN3CCCC3)c2)sc2ccc(Cl)cc12` (stereo not given), the inhibition stood at 2.14%.

Consider `CN(C)CCC1CCCc2ccc(NC(=O)Nc3cccc(Cl)c3Cl)cc21` (stereo not given), for which the inhibition was 2.38%.

As for `O=C(Cc1ccc[n+]([O-])c1)Nc1cccc(-c2cccc(-c3nc4cc(C(F)(F)F)ccc4[nH]3)c2)c1`, the inhibition is -0.06%.

As for `CCNc1cc(C(=O)N[C@@H](Cc2ccccc2)[C@H](O)CNCCC(C)c2ccccc2)cc(N2CCCC2=O)c1` (stereo not given in full), the inhibition came out at 5.96%.

On to `CC1(C)N=C(N)N=C(Nc2ccc(F)c(F)c2)N1`, for which the inhibition turned out to be 0.06%.

Take `Cc1cc(N)nc2ccc(-c3cccc(CN)c3)cc12`: the inhibition stood at 0.76%.

As for `CC(=O)NC(c1cccs1)c1cc(Cl)c2cccnc2c1O` (stereo not given), the inhibition came to 6.65%.

In the case of `CC(=O)Nc1cccc(C(=O)Nc2cccc(-c3ccc(-c4nc5cc(F)ccc5[nH]4)cc3)c2)c1`, the inhibition amounted to 2.11%.

`Cc1ccc2c(=NN=CC=Cc3ccccc3)cc(C)[nH]c2c1`: the inhibition was 5.52%.

Take `Cc1noc(C)c1-c1cccc(CNCc2ccc(-c3ccc(-c4nc5cc(C(F)(F)F)ccc5[nH]4)s3)cc2)c1`: the inhibition amounted to 3.12%.

Take `N#Cc1ccc2c(c1)CCN(CCC1CCC(NC(=O)/C=C/c3ccc4[nH]ccc4c3)CC1)CC2` (stereo not given): the inhibition stood at 0.57%.

Consider `Cc1ccc(-c2cnc3[nH]cc(-c4ccc(C(=O)O)c(C)c4)c3c2)cc1C`, for which the inhibition came out at 1.14%.

On to `N=C(NCCc1ccccc1Cl)c1ccc2ccccc2c1`, for which the inhibition is -1.63%.

For `Nc1ncc(-c2cccc(CCN3CCOCC3)c2)cc1-c1nc2cc(Br)ccc2[nH]1`, the inhibition was found to be 9.95%.

For `CC(C)(C)C(=O)Nc1c(-c2cc(=O)oc3cc4c(cc23)CCC4)oc2ccccc12`, the inhibition came to 4.1%.

For `COc1ccc(OC)c2c1CCN(C)C2Cc1cccc2ccccc12` (stereo not given), the inhibition is 3.87%.

Turning to `Cc1ccc(C2CC(=O)CC(c3ccccn3)C2[N+](=O)[O-])cc1` (stereo not given), the inhibition came to 0.92%.

Take `CC1(C)N=C(N)N=C(N)N1OCc1cccc(C#N)c1`: the inhibition was 0.82%.
